We go through 52 molecules from PubChem BioAssay AID504339 (National Center for Advancing Translational Sciences (NCATS), 2011).

The whole screen tested about 390,000 compounds, of which about 17,000 (4.4%) were called active. Roughly 8% stayed inconclusive and do not appear here. For the sample, actives were picked, then their nearest neighbours and some compounds at random. A number with no mark means an inactive call. Calls come from the whole dose curve; as a rule, active = well fitted inhibition curve with a large enough effect; inconclusive = small, poorly fitted or top-dose-only effect; inactive = no such curve, though single readings can be large or run the other way.
% is set by controls: 0 for no effect and ±100 for the full control effect; potency is the fitted concentration of half-maximal effect.

Sequence of Lysine-specific demethylase 4A (Homo sapiens) (O75164 whole entry, looked up, the tested form may be a part): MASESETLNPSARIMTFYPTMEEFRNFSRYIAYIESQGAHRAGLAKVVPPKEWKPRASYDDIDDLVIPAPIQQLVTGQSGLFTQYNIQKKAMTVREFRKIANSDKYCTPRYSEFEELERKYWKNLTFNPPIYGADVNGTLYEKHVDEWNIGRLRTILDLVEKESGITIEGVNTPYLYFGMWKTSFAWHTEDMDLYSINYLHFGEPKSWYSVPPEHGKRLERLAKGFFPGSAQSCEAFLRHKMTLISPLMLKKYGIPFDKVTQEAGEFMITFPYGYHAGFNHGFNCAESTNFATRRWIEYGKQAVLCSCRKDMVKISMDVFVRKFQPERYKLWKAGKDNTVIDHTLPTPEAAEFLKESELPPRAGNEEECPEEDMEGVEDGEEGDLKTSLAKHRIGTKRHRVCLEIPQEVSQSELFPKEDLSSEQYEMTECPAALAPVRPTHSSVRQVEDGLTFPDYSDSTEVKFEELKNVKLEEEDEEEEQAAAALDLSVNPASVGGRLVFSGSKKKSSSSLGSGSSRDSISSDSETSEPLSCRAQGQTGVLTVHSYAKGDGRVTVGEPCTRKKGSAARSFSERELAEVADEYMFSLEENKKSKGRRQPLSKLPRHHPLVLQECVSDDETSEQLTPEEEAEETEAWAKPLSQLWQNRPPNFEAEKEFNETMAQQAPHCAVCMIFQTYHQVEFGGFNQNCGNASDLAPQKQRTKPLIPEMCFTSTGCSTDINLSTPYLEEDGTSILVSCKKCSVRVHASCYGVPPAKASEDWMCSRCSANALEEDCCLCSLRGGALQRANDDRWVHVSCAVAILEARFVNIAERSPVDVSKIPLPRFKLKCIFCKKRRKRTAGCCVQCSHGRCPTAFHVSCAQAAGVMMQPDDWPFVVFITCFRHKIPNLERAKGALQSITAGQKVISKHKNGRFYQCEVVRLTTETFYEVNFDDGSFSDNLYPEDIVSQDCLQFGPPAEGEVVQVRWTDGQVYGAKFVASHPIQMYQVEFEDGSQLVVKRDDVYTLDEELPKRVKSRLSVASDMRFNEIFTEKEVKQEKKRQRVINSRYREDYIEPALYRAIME

For this experiment, the target named is Lysine-specific demethylase 4A (Homo sapiens) (UniProt O75164). The experiment can be described thus: qHTS Assay for Inhibitors of JMJD2A-Tudor Domain. Note: nearly all actives have a fitted effect of over 50% in size. Conditions: AlphaScreen JMJD2A-Tudor / H3K4me3 peptide binding; series mostly up to 114 µM; activity change, negative = inhibition: at the top concentration. An excerpt:
JMJD2A is a jumonji-domain-containing lysine demethylase that uses Fe(II) together with 2-OG to effect oxidative demethylation of histones. Methylation is one of many […] modification that affect epigenetic transcription. […] It is proposed that the functions of JmjD2A binding to the histones, is to maintain marks after they are installed and to spread the modifications by […], establishing a self-propagating cycle for rapid methylation over a large area of chromatin. […] Thus, small molecule targeting of the JMJD2A-tudor domain interaction with its target methylhistone mark is expected to enable sophisticated experiments probing the fine regulatory pathways leading to selective demethylation of a given methyllysine locus based on the methylation state of adjacent histone marks. A quantitative high throughput AlphaScreen has been developed to identify small molecule inhibitors based on a protocol published by NCGC and SGC [4].
Although AlphaScreen has significant advantages with its utility in a variety of epigenetic target assays, the primary screening data provided in this deposition should be used with caution due to the prevalence of screening artifacts. The top compound concentration tested was high (>100uM) in this assay, which increases number of actives and potential artifacts. An AlphaScreen counterscreen is highly recommended to be run against any putative actives to eliminate non-specific artifacts. Alternatively, one can use other AlphaScreen assays in PubChem to filter out promiscuous hits.
[1] Lee, J. et al. Distinct binding modes specify the recognition of methylated histone H3K4 and H4K20 by JMJD2A-tudor. Nat Struct Mol Biol. 15(1); 109-11. 2008. PMID: 18084306
[2] Yasgar, et al. Compound Management for Quantitative High-Throughput Screening. JALA. 2008 Apr;13(2):79-89. PMID: 18496600
[3] Inglese, et al. Quantitative high-throughput screening: a titration-based approach that efficiently identifies biological activities in large chemical libraries. Proc Natl Acad Sci. 1;103(31):11473-8. 2006. PMID: 16864780
[4] Quinn et al. A homogeneous method for investigation of methyl-dependent protein-protein interactions in epigenetics. Nucleic Acids Res., 38(2):e11. 2010. PMID: […]
[5] Baell,Holloway. New substructure filters for removal of pan assay interference compounds (PAINS) from screening libraries and for their exclusion in bioassays. J Med Chem. 53(7):2719-40. 2010. PMID: 20131845
NIH Molecular Libraries Probe Production Network [MLPCN]
NIH Chemical Genomics Center [NCGC]
Structural Genomics Consortium (SGC)
To each well of a 1,536w plate, 2ul of JMJD2A-Tudor (final 100nM) and 1ul biotinylated histone peptide methylated at Lys4 [b-H3(1-18)K4me3] (final 50nM) were added in 1x PBS buffer, pH 7.4, containing 0.01% Tween-20, using a nanoliter dispenser. Formation of a protein-peptide complex proceeded at room temperature for 30 min. A Kalypsys pin-tool transferred 23nl of library compound solution in DMSO to each well. Following a 30 min incubation of the protein-peptide complex with compounds at room temperature, a mixture of 40 µg/mL each streptavidin-coated donor and nickel chelate acceptor AlphaScreen beads (final 10 µg/mL) was added in a 1ul dispense for a final volume of 4ul, followed by a brief centrifugation (1000 rpm, 1 min). Plates were incubated protected from the light for 20 min at room temperature. Microplates were then read on an EnVision multilabel plate reader using the 1,536 plate HTS AlphaScreen aperture (excitation time 80 ms, measurement time 240 ms).
In general terms: In qHTS, concentration-response curves come from the screen itself.
Regarding `COc1ccc(N2CCN(C(=O)c3cccs3)CC2)cc1`, the “activity change, negative = inhibition” value is -25.6%.

For `COc1ccc(OCc2ccc(-c3nc(C#N)c(N4CCN(c5ccccc5)CC4)o3)o2)cc1`, the “activity change, negative = inhibition” value was -25.8%. On the same count and under the same terms, as for `CN(Cc1ccccc1)c1ccc(-c2nc(-c3ccccc3)no2)cc1[N+](=O)[O-]`, the figure is -8.94%; as for `COc1ccc(Cl)cc1NC(=O)CSc1nc(-c2cccs2)cc(C(F)(F)F)n1`, -8.59%; as for `CCOc1ccccc1CNC(=O)c1ccc(-n2c(C)cc3c2CCC(C)C3)cc1` (configuration not stated), -22.4%. In the case of `O=C(c1ccc(CS(=O)(=O)c2ccccc2)o1)N1CCN(c2ccccc2)CC1`, the Potency is 56.2 µM (active).

Regarding `COc1ccc(-c2cc(C(=O)NCc3cc(OC)c(OC)c(OC)c3)[nH]n2)cc1`, the “activity change, negative = inhibition” value was 9.66%. On the same count and under the same terms, as for `O=C(CS(=O)(=O)c1cccc2nsnc12)N1CCN(c2cccc(Cl)c2)CC1`, the figure is -21.6%. For `Cc1cc(C)cc(NC(=O)Cn2c(=O)c3ccccc3n3nncc23)c1`, the “activity change, negative = inhibition” value was -25.2%. On the same count and under the same terms, as for `CCOc1ccc(CNCc2c(C(=O)O)c(C)n(Cc3cccc(OC)c3)c2C)cc1OC`, the figure is -26.2%; as for `COc1ccccc1N1CCN(c2ncnc3onc(-c4cccc(Cl)c4)c23)CC1`, -13.2%; as for `O=[N+]([O-])c1ccc(S(=O)(=O)N2CCN(c3nc(-c4ccccc4)nc4ccccc34)CC2)cc1`, -12.1%.

For the molecule `Nc1ccc(Nc2ccccc2)cc1`, the Potency is 39.8 µM (active). For the molecule `CC1CCCCN1CC(=O)N1CCCc2c1c(=O)oc1ccc(OCc3ccccc3)cc21` (configuration not stated), the “activity change, negative = inhibition” value is -29.8%. On to `O=C(NNC(=O)c1ccc(-c2ccccc2)cc1)Nc1ccccc1`, for which the “activity change, negative = inhibition” value was -2.1%. As for `O=C(CCSCc1ccccc1F)N1CCN(c2ccc(Cl)cc2)CC1`, the “activity change, negative = inhibition” value was -19%. Still for that read-out and setting: as for `COc1ccc(CCNS(=O)(=O)c2cccc3cccnc23)cc1OC`, the figure is -18.8%; as for `CCOC(=O)c1c(C)[nH]c(CCC(=O)Nc2ccc(OC)c(OC)c2)c1C`, -27.9%; as for `Brc1ccccc1C1N=C(c2ccccc2)NO1` (configuration not stated), 16.5%. The same measure, in the same setting: as for `COc1ccc(-c2cc3ncccc3cn2)cc1`, the figure is -16.9%. Take `Cc1coc2c(O)cc3c(c12)OC1(N2CCCCC2)C(=O)NCCCC31` (configuration not stated): the Potency is 20 µM (active). Same read-out and setting: as for `CCOC(=O)c1c(NC(=O)CSc2nnc(Cc3csc(N)n3)n2C)sc(C)c1C`, the figure is 39.8 µM (active). For `COc1cccc(N2CCN(S(=O)(=O)c3cc(Br)cc4c3N(C(=O)C3CC3)CC4)CC2)c1`, the “activity change, negative = inhibition” value is -18.4%. Regarding `Cc1cn(C)c(CC(=O)NCc2ccc(Cl)cc2)c1C(=O)O`, the “activity change, negative = inhibition” value is -24.7%. On the same count and under the same terms, to `O=C(COc1ccc(/C=N/NS(=O)(=O)c2ccccc2)cc1)NCCc1ccccc1` belongs -1.37%; to `O=C(Nc1ccc2nc(SCCOc3ccccc3)sc2c1)c1ccco1`, -11.9%.

With `O=C(COC(=O)c1ccccc1)c1ccc2c(c1)OCCO2`, the “activity change, negative = inhibition” value is 2.03%. For the molecule `COc1ccc(CN2CCN(Cc3cn(C)nc3-c3ccccc3)CC2CCO)c(C)c1C` (configuration not stated), the “activity change, negative = inhibition” value was -17.6%. Consider `CCN(CC)c1ccc(/C=N/Nc2nc(C)cc(C)n2)c(O)c1`, for which the Potency is 50.1 µM (active). As for `O=C(CN1CCCCCC1)NCCN1C(=O)S/C(=C\c2ccccc2Cl)C1=O`, the “activity change, negative = inhibition” value is -27.5%. Regarding `CCc1nnc(NC(=O)c2ccc(S(=O)(=O)NC3CCCCC3)cc2)s1`, the “activity change, negative = inhibition” value is -5.81%. As for `COC(=O)c1ccc(/C=N/N2C(C)CCCC2C)cc1` (configuration not stated), the Potency was 63.1 µM (active).

Turning to `CC(NC(=O)c1ccco1)C(=O)Nc1nc(-c2ccccn2)cs1` (configuration not stated), the Potency was 44.7 µM (active). With `Cc1ccc(Nc2ccccc2N)cc1`, the Potency was 44.7 µM (active). On to `C=CCn1c(=S)[nH]c2scc(-c3ccco3)c2c1=O`, for which the Potency is 28.2 µM (active).

With `COc1ccc(CCNC(=O)CCc2c(C)nc3c(c(C)nn3-c3ccc(C)c(C)c3)c2C)c(OC)c1OC`, the “activity change, negative = inhibition” value is -14.5%.

Turning to `Nc1nc(SCc2ccc([N+](=O)[O-])cc2)c2ncn(C3OC(CO)C(O)C3O)c2n1` (configuration not stated), the “activity change, negative = inhibition” value is -18.2%. For the molecule `O=C(CC(NCc1cccnc1)C(=O)O)Nc1ccc(O)cc1` (configuration not stated), the Potency was 25.1 µM (active). Consider `COc1ccccc1-n1cnc2cc(NS(=O)(=O)c3ccccc3)ccc21`, for which the “activity change, negative = inhibition” value was -24.5%. For `COc1ccc(Nc2nc(-c3cccnc3)nc3ccccc23)cn1`, the Potency was 31.6 µM (active). Regarding `O=C(COC(=O)Cc1ccc(F)cc1)Nc1cc(S(=O)(=O)N2CCOCC2)ccc1N1CCCC1`, the “activity change, negative = inhibition” value was -18.7%.

As for `O=c1c(=O)n(Cc2c(F)cccc2Cl)ccn1Cc1ccccc1`, the “activity change, negative = inhibition” value is -27.3%. On the same count and under the same terms, as for `Cc1ccc(C(=O)NCCc2nnc(SCC(=O)Nc3cccc(C(=O)O)c3)n2C)cc1`, the figure is -5.52%; as for `Cc1cccc(OCC(=O)NCC(=O)N/N=C/c2ccc(N(C)C)cc2)c1`, -14%. Still for that read-out and setting: as for `CC1CCCN(c2csc3ccc(F)cc3c2=O)C1` (configuration not stated), the figure is -24%; as for `COc1ccc(NC(=O)[C@H](NC(=O)[C@@H]2Cc3ccccc3CN2)c2ccccc2)cc1`, -9.09%. Still for that read-out and setting: to `COC(=O)c1ccc(NC(=O)CSc2n[nH]c(-c3ccccc3)n2)cc1` belongs -0.974%. As to `COc1ccc(N2CC(NS(=O)(=O)c3ccc4ccccc4c3)CC2=O)cc1` (configuration not stated), the “activity change, negative = inhibition” value is -0.687%. On to `C=CCNC(=S)N/N=C/c1ccc(C)s1`, for which the “activity change, negative = inhibition” value is -23.5%. For the molecule `CCOc1ccccc1CNC(=O)C1CCCN(S(=O)(=O)c2ccc3c(ccn3C)c2)C1` (configuration not stated), the “activity change, negative = inhibition” value is -24%.

In the case of `CCOC(=O)Cc1csc(NC(=O)CSc2ccc(Br)cc2)n1`, the “activity change, negative = inhibition” value is 18.2%. On the same count and under the same terms, to `C=CCc1ccccc1OCC(O)CN1CCN(CCO)CC1` (configuration not stated) belongs -2.49%.
